Among the data in PubChem BioAssay AID588391 (Broad Institute, 2011) are inhibition values, retold here.

Screen size: about 350,000 compounds; about 180 (0.051%) were called active. This is one part of a sample in which actives are shown more often than they occur. Unmarked numbers belong to inactive results.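 How the source made its calls: active means mean inhibition across replicates of 30% or more, whatever share of single replicates reach that level; inconclusive means mean inhibition below 30% while every single replicate reaches 30%; inactive means the rest.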

The target in the assay is Protein disulfide-isomerase (Homo sapiens) (UniProt P07237). The experiment in a line: blockers of PDI-driven insulin aggregation – biochemical, turbidity, single point, plate reader, primary screen (AID 588391).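 Further: absorbance from insulin aggregation driven by PDI reduction with DTT.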 The following applies: A650, 90 min, at 10 µM, active compounds read high.
Chain of Protein disulfide-isomerase (Homo sapiens) (P07237 whole entry, looked up): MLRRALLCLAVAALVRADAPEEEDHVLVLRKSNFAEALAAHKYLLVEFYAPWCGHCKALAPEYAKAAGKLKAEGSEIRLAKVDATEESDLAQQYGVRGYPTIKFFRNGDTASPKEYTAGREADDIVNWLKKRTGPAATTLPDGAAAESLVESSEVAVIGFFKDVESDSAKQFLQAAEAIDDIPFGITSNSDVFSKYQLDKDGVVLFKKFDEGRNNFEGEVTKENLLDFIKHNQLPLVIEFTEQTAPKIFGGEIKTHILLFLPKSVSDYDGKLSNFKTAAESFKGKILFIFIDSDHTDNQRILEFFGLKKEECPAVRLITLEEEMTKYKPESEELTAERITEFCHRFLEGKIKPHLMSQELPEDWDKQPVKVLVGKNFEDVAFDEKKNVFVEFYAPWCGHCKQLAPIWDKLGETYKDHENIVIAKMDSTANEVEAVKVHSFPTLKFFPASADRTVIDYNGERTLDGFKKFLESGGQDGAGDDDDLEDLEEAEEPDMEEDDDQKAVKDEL
For orientation: inhibition means the change of the read-out against control, counted positive when it falls. For `COc1ccc(-c2ccc(C(=O)NCCN3CCOCC3)c3occc23)c(C)c1`, the inhibition is 0.104%.

Take `COc1cccc(CNc2nc(NCc3ccccc3OC)nc3ccsc23)c1`: the inhibition was -20.9%.

Regarding `Cc1cc(C)n2nc(CNS(=O)(=O)c3c(F)c(F)c(F)c(F)c3F)nc2n1`, the inhibition was 127% (active).

With `O=C(CCc1ccc(O)cc1)NN=Cc1cc(Br)ccc1O`, the inhibition is 44.5% (active).

Regarding `Cc1nc2c(OCc3cccc(Cl)c3)cccn2c1N(C)CC1CC1`, the inhibition is 4.97%.

In the case of `CN(C)c1ccc(/C=C/C(=O)c2ccc(O)cc2)cc1[N+](=O)[O-]`, the inhibition is 62.9% (active).

On to `CC(=O)Nc1cccc(-c2cc(NC(C)=O)c3ncc(-c4ccccc4)n3c2)c1`, for which the inhibition was 0.99%.

Take `COc1ccccc1CNC(=O)c1cc(-c2cc(Cl)ccc2C)n[nH]1`: the inhibition is -1.01%.

Consider `CN1CCN(C(=O)c2ccc(-c3cc4nc(NCc5cccnc5)n(C)c(=O)c4s3)cc2)CC1`, for which the inhibition is 16.2%.

As to `O=C(NCCO)c1cccc(-c2cccc3nccn23)c1`, the inhibition was -96.6%.

With `COc1cc(NC(=O)c2cc(-c3ccc(F)cc3OC(C)C)n[nH]2)cc(OC)c1OC`, the inhibition was -4.94%.

For `Cc1ccccc1Cn1c(C)c(C(=O)NCc2cccc(C(F)(F)F)c2)sc1=O`, the inhibition is -0.337%.

In the case of `CC(=O)Nc1cc(-c2ccccc2N(C)C)cn2c(-c3ccc(F)c(Cl)c3)cnc12`, the inhibition was -1.53%.

As to `CC(=O)Nc1cccc(-c2ccnc3c2CC(C)(C(=O)NCc2ccco2)O3)c1` (centres undefined), the inhibition is 2.4%.

With `CSc1ccc(CNC(=O)C2(C)CCCN2C)cc1` (centres undefined), the inhibition is -9.77%.

Regarding `CCNC(=O)C1(C)CCN(Cc2ccc(C(=O)OCC)o2)C1` (centres undefined), the inhibition is 8.45%.

Take `O=C1N=C(N2CCc3ccccc3C2)S/C1=C\c1ccc(O)cc1`: the inhibition is -5.75%.

Take `Cc1cccc(-c2cnc(C(O)c3cc(C)cc(C)c3)[nH]2)c1` (centres undefined): the inhibition was 8.93%.

Turning to `Cc1ccc(-c2cnc(C(O)c3cc(Cl)cc(Cl)c3)[nH]2)cc1` (centres undefined), the inhibition is -2.73%.

For the molecule `CC(=O)Nc1cccc(-c2cc(NC=O)c3ncc(-c4ccc(F)c(Cl)c4)n3c2)c1`, the inhibition is -0.607%.

Turning to `COc1ccc(-c2coc3c(C(=O)NC(C)C)cccc23)c(C)c1`, the inhibition was -1.08%.

As for `CCCS(=O)(=O)NC(=O)C1(C)CCN(C(=O)c2sccc2C)C1` (centres undefined), the inhibition was 4.32%.

For `Cc1cccc(C)c1Cn1c(C)c(C(=O)NCc2cccc(Cl)c2)sc1=O`, the inhibition was 12.4%.

Regarding `COc1ccccc1CNC(=O)c1cc(-c2cc(F)ccc2OC)n[nH]1`, the inhibition is -13.3%.

Take `CCc1nc2c(OCc3ccc(Cl)cc3Cl)cccn2c1N(C)C(=O)C(C)C`: the inhibition was 1.84%.

For `CC(=O)NN=C(C)c1ccc(NC(=O)C2CC2)cc1`, the inhibition was 11.5%.

Turning to `Cc1ccc(Sc2ccc(NC(=O)c3ccc(F)cc3)cc2C#N)cc1`, the inhibition was 1.62%.

On to `CC(C)(C)c1ccc(/C=C2\SC(=O)N=C2N)cc1`, for which the inhibition is 7.63%.

Regarding `Cc1ccc(C(NC(=O)C2CCN(CCOc3ccc(Cl)cc3Cl)CC2)c2ccccn2)cc1` (centres undefined), the inhibition was 2.42%.

Regarding `NC(Cc1ccc(F)cc1)c1csc(Nc2nncc3ccccc23)n1` (centres undefined), the inhibition was -3.01%.

For `Cc1cccn2c(CN(C)C3CCCc4ccccc43)c(C(=O)N3CCOCC3)nc12` (centres undefined), the inhibition was 36.6% (active).

Turning to `O=C(Nc1ccc(N2CCOCC2)cc1)c1cccc2c(-c3ccc(F)c(F)c3)coc12`, the inhibition is 6.12%.

Take `CCCNC(=O)C1(C)CCN(Cc2ccc(Cl)c(Cl)c2)C1` (centres undefined): the inhibition was -7.24%.

On to `CCc1nc2ccc(C(=O)N(C)CCN(C)C)cn2c1N(CC)CCOC`, for which the inhibition is 12.7%.
